The record followed here is PubChem BioAssay.

Values joined by “and” are separate entries in the source; they are usually repeats but may differ in a detail not shown here. Identical values can stand only once. More than one record can exist for a structure, and the calls need not agree. Active and inactive are the calls of the source.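 How the source made its calls, unless noted: active means inhibition at or above 50% relative to wild type and mutant plate controls; inactive means inhibition below 50%.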

Assay [1] is described as follows: inhibitors of TNFa-induced NFkB p65 translocation, primary screen, imaging, HUVEC, MLSMR starter and 10KST1 sets (AID 438;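 active means inhibition above 20% together with a positive visual image hit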;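 further: compound added about 3h40 before a 20 min TNFalpha stimulation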;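 on inhibition: signal is the nuclear over cytoplasmic p65 intensity ratio per well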). The settings on record: HUVEC TNFa-induced p65 nuclear translocation; cell count: measured here: nuclei count (cytotoxicity indicator), at 2.08 µM; inhibition: at 2 µM, stronger effect = higher value, 0% TNFa-plus-vehicle, 100% no-TNFa wells.
The nature of assay [2]: inhibitors of mutant huntingtin aggregation, primary screen, imaging, exon1htt(103Q)mCFP cells, high-content imaging (AID 483;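 active means visual image review flags a hit and inhibition of aggregation exceeds 20%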;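 further: compound exposure lasted 3 days before fixation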;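 on nuclei count: percent of the per-plate median nuclei count of sample wells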). Conditions: exon1htt(103Q)mCFP cell line, aggregate imaging, at 2 µM; inhibition of aggregation: stronger effect = higher value; nuclei count: measured here: cell count, toxicity.
A short description of assay [3]: inhibitors of E-selectin induction by TNFa, primary screen, imaging, HUVEC, immunofluorescence, MLSMR starter and 10KST1 sets (AID 487;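 active means visually confirmed hit in the image check and inhibition above 20%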;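 on inhibition: signal is fraction of cell area covered by stained E-selectin grains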;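 on nuclei count: 100% = median nuclei count of all wells on the same plate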). The settings on record: HUVEC TNFalpha-induced E-selectin immunofluorescence imaging, at 2 µM; inhibition: stronger effect = higher value; nuclei count: measured here: cell number, toxicity.
A short description of assay [4]: DUSP6 inhibitors restoring Erk phosphorylation by chemical complementation, primary imaging in DUSP6-transfected HeLa (AID 609;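 active means compounds giving at least 50% inhibition in the cell-based MKP-3 phosphatase rescue imaging test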;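 on inhibition: phospho-Erk level distribution per well compared with pooled transfected vehicle control wells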). The settings on record: HeLa MKP-3 transfected, phospho-Erk imaging KS statistic, at 10 µM, cells stimulated with TPA for 15 min.
Assay [5] deals with Dual specificity protein phosphatase 6 (Homo sapiens) (UniProt Q16828). The description is as above. Conditions: HeLa MKP-3 transfected, phospho-Erk imaging KS statistic; at 10 µM; stronger effect = higher value; cells stimulated with TPA for 15 min.
Assay [6] has as its target Voltage-gated potassium channel subunit beta-2 (Rattus norvegicus) (UniProt P62483). Description: KvBeta enzyme negative modulators, primary screen, biochemical, NADPH fluorescence (AID 622;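 active means fluorescence slope higher than the sample average by over 3 SD, cut at about -0.22 in these data, passing the limit was not always enough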;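 further: slope of raw intensity against log time taken from 70 to 1610 s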). Conditions: recombinant KvBeta, 4-cyanobenzaldehyde reduction, at 10 µM, stronger effect = higher value.
Assay [7] shares this target. Description: KvBeta positive modulators, primary screen, biochemical, NADPH fluorescence (AID 623;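 active means NADPH fluorescence slope more negative than the mean of all samples by about 3 SD, 99.7% confidence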;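 further: fluorescence intensity change per second fitted from 20 to 320 s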). The settings on record: Recombinant KvBeta, NADPH fluorescence decrease slope, 10 min; at 10 µM; stronger effect = lower value.
The target in assay [8] is Alpha-2C adrenergic receptor (Homo sapiens) (UniProt P18825). Description: modulators of alpha2C/GIRK thallium flux, primary screen, cell-based, HEK293 alpha2C/GIRK1/2 (AID 624;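 active means fluorescence slope after compound addition differing from the mean of all screened samples at 99.7% confidence, in either direction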;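 further: slope of fluorescence ratio to pre-addition baseline per second over 15 to 24 s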). Conditions: thallium flux BTC fluorescence, at 10 µM, actives lie on both sides.
Assay [9] is described as follows: inhibitors of larval lipid processing in zebrafish, primary screen, whole organism, PED6 fluorescence, gall bladder and intestine (AID 686;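 active means a full or partial loss of lipid-probe fluorescence in the fish gall bladder, intestine or both, judged by eye; inactive means no fluorescence loss, or compound toxic to the fish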;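 further: larvae 5 to 7 days old with five fish per well; signal comes from phospholipase A2 cleavage of quenched PED6 carried via bile; overnight exposure to compound and PED6 before scoring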). Conditions: Zebrafish larvae PED6 lipid processing, fluorescence scoring; screened at 20 µM (by protocol).
The nature of assay [10]: inhibitors of Chlamydomonas gravitaxis, primary screen, whole organism, Chlamydomonas reinhardtii, WT vs cilia-less mutant, absorbance, 96-well (AID 463189).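 Further: 0% = wild type cc124 cells in DMSO and 100% = ciliumless bld1 mutant cells.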 The settings on record: OD600 absorbance, 2 days, at 10 µM, stronger effect = higher value.
Assay [11] in a line: inhibitors of Sendai virus-induced IRF3 signaling, primary screen, TLR/RLR signaling modifier project, cell-based, Sendai virus stimulus, luciferase, 10K MLSCN set (AID 602276;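 active means inhibition at or above 50% at 10 µM; inactive means inhibition below 50%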;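 further: firefly luciferase from ISG56 promoter only with Renilla not read in this screen; 0% = Sendai virus plus DMSO and 100% = medium plus DMSO without virus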). The settings on record: HEK293 RL24 IRF3 luciferase reporter, at 10 µM, stronger effect = higher value. Background: Reporter assays use an easily measured gene product as a stand-in for the process of interest.
Assay [12] in a line: inhibitors of poly I:C-induced TLR3 signaling, primary screen, cell-based, poly I:C stimulus, luciferase, 10K MLSCN set (AID 602277;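 active means inhibition of the reporter signal at or above 50%; inactive means inhibition below 50%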). Conditions: HEK293-TLR3 RL24 IRF3 luciferase reporter, at 10 µM, stronger effect = higher value.
Setting [13] is: measured here: cell density z-score.
Where [14] appears, read: measured here: nuclear c-Myc green intensity z-score.
Setting [15] is: measured here: nuclear pErk red intensity z-score, stronger effect = higher value.

Chain of Dual specificity protein phosphatase 6 (Homo sapiens) (Q16828 whole entry, looked up): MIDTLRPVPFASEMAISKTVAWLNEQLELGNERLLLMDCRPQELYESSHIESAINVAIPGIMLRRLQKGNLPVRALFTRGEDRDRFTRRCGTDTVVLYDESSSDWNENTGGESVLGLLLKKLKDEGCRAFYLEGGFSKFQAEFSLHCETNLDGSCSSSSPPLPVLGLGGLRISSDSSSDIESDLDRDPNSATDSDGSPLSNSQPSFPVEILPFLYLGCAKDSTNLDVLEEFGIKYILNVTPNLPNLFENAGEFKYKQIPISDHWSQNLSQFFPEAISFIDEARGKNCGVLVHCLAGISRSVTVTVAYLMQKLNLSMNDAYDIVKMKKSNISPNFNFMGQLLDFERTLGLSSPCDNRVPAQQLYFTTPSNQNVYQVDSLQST
Chain of Voltage-gated potassium channel subunit beta-2 (Rattus norvegicus) (P62483 whole entry, looked up): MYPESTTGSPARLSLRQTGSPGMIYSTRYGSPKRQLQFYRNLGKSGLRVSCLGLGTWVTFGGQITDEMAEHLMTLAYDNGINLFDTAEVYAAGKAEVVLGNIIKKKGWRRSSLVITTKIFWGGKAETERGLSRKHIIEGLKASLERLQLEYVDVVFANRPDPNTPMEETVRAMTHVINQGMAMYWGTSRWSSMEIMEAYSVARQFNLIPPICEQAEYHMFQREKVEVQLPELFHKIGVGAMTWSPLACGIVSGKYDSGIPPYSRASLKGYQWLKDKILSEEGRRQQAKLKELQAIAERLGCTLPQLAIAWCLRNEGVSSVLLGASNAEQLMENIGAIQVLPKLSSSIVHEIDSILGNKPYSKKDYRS
Chain of Alpha-2C adrenergic receptor (Homo sapiens) (P18825 whole entry, looked up): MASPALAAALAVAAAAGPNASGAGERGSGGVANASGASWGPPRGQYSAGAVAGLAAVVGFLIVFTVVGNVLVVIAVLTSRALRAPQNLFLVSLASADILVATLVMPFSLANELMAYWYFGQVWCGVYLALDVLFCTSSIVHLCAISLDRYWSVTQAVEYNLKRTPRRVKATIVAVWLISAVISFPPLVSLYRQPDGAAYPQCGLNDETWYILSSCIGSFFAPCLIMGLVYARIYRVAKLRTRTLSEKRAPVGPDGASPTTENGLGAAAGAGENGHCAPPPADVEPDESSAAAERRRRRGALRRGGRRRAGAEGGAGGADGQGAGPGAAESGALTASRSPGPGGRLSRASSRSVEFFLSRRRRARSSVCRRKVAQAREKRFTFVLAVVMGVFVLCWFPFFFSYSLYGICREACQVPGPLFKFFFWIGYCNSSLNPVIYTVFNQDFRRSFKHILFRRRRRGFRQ

On to `CCN(CC)CC#CCOC(=O)C(O)(c1ccccc1)C1CCCCC1` (stereo not given), for which, in assay [1], the cell count is 506. In addition, the inhibition (usually the change of the read-out against control, counted positive when it falls) was -6.6% (inactive) in assay [1]; 4.9% (inactive) in assay [3]; 5.42% (inactive) in [5]; 6.66% (inactive) and 16.9% (inactive) in assay [10]; 9.64% (inactive) in assay [11]; 30.4% (inactive) in assay [12]. Also, the inhibition of aggregation in [2] is -15.9% (inactive). In addition, the nuclei count in assay [2] was 97.3%; in assay [3] it was 112%. For the same molecule, the z-score is -0.442 in assay [4] (setting [13]), -0.591 in assay [4] (setting [14]) and 0.229 in [4] (setting [15]). Further, the fluorescence slope in [6] is -0.492 (inactive). Besides, the NADPH fluorescence slope in assay [7] is -7.5e-05 (inactive). Besides, the slope in [8] is 0.00459 (inactive). In addition, the molecule was called inactive in assay [9].

Turning to `CN1CCC(=C2c3ccccc3C=Cc3ccccc32)CC1`, the cell count in [1] turned out to be 599. In addition, the inhibition in assay [1] is -6% (inactive); in assay [3], -80% (inactive); in [5], 9.37% (inactive); in [10], 12% (inactive) and 38.6% (inactive); in [11], 18.4% (inactive); in assay [12], 46.7% (inactive). Further, in [2], the inhibition of aggregation was -5.2% (inactive). For the same molecule, the nuclei count in [2] is 104%; in assay [3] it was 131%. Further, the z-score is 0.654 in assay [4] (setting [13]), 1.45 in assay [4] (setting [14]) and -1.1 in assay [4] (setting [15]). For the same molecule, the fluorescence slope in assay [6] is -0.438 (inactive). For the same molecule, the NADPH fluorescence slope in assay [7] is -6.6e-05 (inactive). Moreover, the slope in assay [8] is 0.00408 (inactive). Further, the outcome in assay [9] is “inactive; toxic”.

In the case of `Fc1ccc(C2C3=C(Nc4ncnn42)c2ccccc2OC3c2ccncc2)cc1` (stereo not given), the cell count in assay [1] is 363. Further, the inhibition in assay [1] was 1.7% (inactive); in [3], -83.1% (inactive); in assay [5], 21.4% (inactive); in [10], -7.08% (inactive); in assay [11] it was 17.4% (inactive); in [12], 19.3% (inactive). The inhibition of aggregation in assay [2] was 2.1% (inactive). Moreover, the nuclei count in assay [2] was 113%; in assay [3], 136%. Also, the z-score in assay [4] (setting [13]) was 0.971; in assay [4] (setting [14]), -0.105; in assay [4] (setting [15]), 1.45. Besides, the fluorescence slope in [6] was -0.41 (inactive). Further, in assay [7], the NADPH fluorescence slope was -0.000137 (inactive). For the same molecule, the slope in assay [8] is 0.00729 (inactive). The outcome in assay [9] was inactive.

As for `CCc1cc2c(=O)c(-c3cscn3)coc2cc1O`, the cell count in assay [1] came to 406. Further, the inhibition in assay [1] was -6.1% (inactive); in assay [3], -99% (inactive); in assay [5] it was 1.98% (inactive); in assay [10], -8.67% (inactive); in assay [11] it was 20.6% (inactive); in assay [12] it was 26.3% (inactive). Further, the inhibition of aggregation in assay [2] was -9.9% (inactive). For the same molecule, the nuclei count in [2] turned out to be 59.7%; in assay [3], 103%. Also, the z-score in assay [4] (setting [13]) is -2.75; in assay [4] (setting [14]), 2.51; in [4] (setting [15]) it was -1.53. In addition, the fluorescence slope in [6] was -0.528 (inactive). Also, the NADPH fluorescence slope in assay [7] is 4e-05 (inactive). For the same molecule, the slope in assay [8] is 0.00552 (inactive). Further, the call in assay [9] was inactive.

For `Cc1cc(-c2ccc(F)cc2)nc2cc(C(N)=O)nn12`, in assay [1], the cell count stood at 567. Further, the inhibition in assay [1] is -4% (inactive); in assay [3], 14.3% (inactive); in [5], 5.57% (inactive); in assay [10] it was 13.5% (inactive); in [11], -10.5% (inactive); in [12], -21.7% (inactive). Moreover, the inhibition of aggregation in assay [2] is 8.1% (inactive). Besides, the values for the nuclei count in assay [2] and in assay [3] were 99.3% and 117%, respectively. Besides, the z-score in [4] (setting [13]) was -0.951; in assay [4] (setting [14]), 0.396; in [4] (setting [15]) it was -0.666. For the same molecule, the fluorescence slope in assay [6] was -0.377 (inactive). Further, the NADPH fluorescence slope in assay [7] is -0.000109 (inactive). Besides, the slope in assay [8] was 0.00367 (inactive). For the same molecule, the outcome in assay [9] was inactive.

As to `CN1CCN(CCCN2c3ccccc3Sc3ccc(C(F)(F)F)cc32)CC1`, the cell count in assay [1] was 613. Also, the inhibition was 4.1% (inactive) in assay [1]; -23.1% (inactive) in assay [3]; -5.24% (inactive) in assay [5]; 35.7% (inactive) and 164% (active) in assay [10]; 18.2% (inactive) in assay [11]; 40.2% (inactive) in assay [12]. The inhibition of aggregation in assay [2] is -9.7% (inactive). Further, the nuclei count was 101% in [2] and 121% in assay [3]. The z-score was found to be 0.592 in assay [4] (setting [13]), 0.844 in assay [4] (setting [14]) and 1.24 in assay [4] (setting [15]). In addition, the fluorescence slope in assay [6] was -0.437 (inactive). Further, in [7], the NADPH fluorescence slope was -1.6e-05 (inactive). Besides, the slope in assay [8] was 0.00437 (inactive). Further, in assay [9], the molecule was called inactive.

In the case of `NC(=O)c1cc(-c2ccccc2)nc(Oc2ccccc2)n1`, the cell count in assay [1] is 472. Moreover, the inhibition in assay [1] is -18.1% (inactive); in assay [3], -13.2% (inactive); in [5] it was 6.51% (inactive); in assay [10], -1.45% (inactive); in [11], 13.4% (inactive); in assay [12], 1.65% (inactive). Moreover, the inhibition of aggregation in assay [2] was 8.5% (inactive). Also, the figures for the nuclei count in assay [2] and in assay [3] were 99% and 109%, respectively. Also, the figures for the z-score in assay [4] (setting [13]), in assay [4] (setting [14]) and in assay [4] (setting [15]) were -0.736, -0.523 and 0.468, respectively. Besides, the fluorescence slope in assay [6] was -0.53 (inactive). In [7], the NADPH fluorescence slope is -8.3e-05 (inactive). In [8], the slope was 0.00808 (inactive). Further, the result in assay [9] was inactive.

`COc1ccc2c(c1)c(CC(=O)OCC(=O)O)c(C)n2C(=O)c1ccc(Cl)cc1`: the cell count in assay [1] stood at 609. For the same molecule, the inhibition was -4% (inactive) in assay [1]; -34.9% (inactive) in assay [3]; 17.3% (inactive) in assay [5]; 14.4% (inactive) in assay [10]; 11.9% (inactive) in [11]; 36.9% (inactive) in [12]. In assay [2], the inhibition of aggregation was -25.2% (inactive). Besides, the nuclei count in [2] was 89.1%; in assay [3], 111%. Also, the results for the z-score in assay [4] (setting [13]), in [4] (setting [14]) and in assay [4] (setting [15]) were -0.113, 0.548 and -0.549, respectively. In assay [6], the fluorescence slope is -0.451 (inactive). For the same molecule, the NADPH fluorescence slope in assay [7] was -3.8e-05 (inactive). Further, the slope in assay [8] is 0.00555 (inactive). Besides, in [9], the molecule was classed as inactive.

On to `C[C@]12CCC(=O)C=C1CC[C@@H]1[C@@H]2C(=O)C[C@@]2(C)[C@H]1CC[C@]2(O)C(=O)CO`, for which, in [1], the cell count was 603. For the same molecule, the inhibition in [1] is -6% (inactive); in assay [3] it was -119% (inactive); in assay [5] it was -4.44% (inactive); in [10], -0.81% (inactive) and 2.73% (inactive); in [11], 10.2% (inactive); in assay [12], 21.1% (inactive). The inhibition of aggregation in assay [2] is 21.4% (inactive). Further, the values for the nuclei count in assay [2] and in assay [3] were 102% and 120%, respectively. Moreover, the z-score in assay [4] (setting [13]) is -0.503; in [4] (setting [14]), -1.16; in assay [4] (setting [15]), 1.19. For the same molecule, the fluorescence slope in [6] was -0.503 (inactive). For the same molecule, the NADPH fluorescence slope in assay [7] was -3.1e-05 (inactive). Further, the slope in assay [8] was 0.00463 (inactive). Moreover, the call in assay [9] was inactive.

As to `CCN(CC)c1ncc(C)c(=O)[nH]1`, the cell count in [1] came out at 410. In addition, the inhibition is -19.3% (inactive) in [1]; -44.9% (inactive) in [3]; -2.69% (inactive) in assay [5]; 31.2% (inactive) in assay [10]; 22.3% (inactive) in assay [11]; 22% (inactive) in assay [12]. Besides, in assay [2], the inhibition of aggregation is -26.9% (inactive). Moreover, the nuclei count in [2] came out at 121%; in [3], 111%. Also, the z-score in [4] (setting [13]) is 0.304; in [4] (setting [14]), -0.433; in assay [4] (setting [15]), -0.0626. Further, the fluorescence slope in [6] was -0.541 (inactive). Further, the NADPH fluorescence slope in assay [7] was -8.2e-05 (inactive). The slope in assay [8] is 0.00493 (inactive). Further, in assay [9], the result was inactive.
